# Assay results taken from PubChem BioAssay (EPA / NIEHS).
# Records with an inconclusive call do not appear. Active and inactive are the calls of the source. How the source made its calls: active means hit-call score of the fitted dose curve at least 0.9, where 1 is the maximum; inconclusive means response in the unintended direction; inactive means score below 0.9.
# Key:
# [1] = biological target: rat Neurotensin Receptor (NTS), Ntsr1 (gene 366274) (UniProt P20789); test: NVS_GPCR_rNTS: NovaScreen (NVS) G Protein-Coupled Receptor Assay for rat Neurotensin Receptor (NTS) (AID 2283308)
# How it was run: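 Single-point duplicates at 25 uM, then concentration series to 50 uM max for hits, measured radioligand displacement on rat forebrain membrane preparations. Bound label counted by filtration scintillation at 1 h; signal loss relative to DMSO fitted.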
# [2] = biological target: human Neonicotinoid receptor (NNR), CHRNA2 (gene 1135) (UniProt Q15822); test: NVS_LGIC_hNNR_NBungSens: NovaScreen (NVS) Ligand-Gated Ion Channel Assay for human Neonicotinoid receptor (NNR) (AID 2283313)
# How it was run: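 Compounds first screened in duplicate at 25 uM, then actives re-tested in single-replicate dose series up to 50 uM. Binding measured as displacement of specific radioligand from neuroblastoma membrane receptors after 2 h, scintillation read on filters.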
# [3] = biological target: rat Gamma-Aminobutyric Acid Type B Receptor (GABBR), Gabbr1 (gene 81657) (UniProt Q9Z0U4); test: NVS_GPCR_rGABBR: NovaScreen (NVS) G Protein-Coupled Receptor Assay for rat Gamma-Aminobutyric Acid Type B Receptor (GABBR) (AID 2283301)
# How it was run: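 Rat cortical membrane preparation, competitive radioligand binding for 1 h with filtration and scintillation readout. Actives from duplicate single-point 25 uM screening proceeded to concentration series with 50 uM top concentration.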
# [4] = biological target: rat Neurokinin-3 Receptor (NK3), Tacr3 (gene 24808) (UniProt P16177); test: NVS_GPCR_rNK3: NovaScreen (NVS) G Protein-Coupled Receptor Assay for rat Neurokinin-3 Receptor (NK3) (AID 2283310)
# How it was run: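 Filter-based radioligand displacement on rat cortex membrane preparations, read by scintillation 2 h post-dose. Chemicals first tested in duplicate at 25 uM; actives followed up in concentration series with a 50 uM maximum.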
# Adra2b (gene 24174) = Adra2b (gene 24174) (UniProt P19328); test: NVS_GPCR_rmAdra2B: NovaScreen (NVS) G Protein-Coupled Receptor Assay for hybird cells Adrenergic, Alpha 2B Receptor (Adra2B) (AID 2283306)
# How it was run: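 Compounds screened first at 25 uM in duplicate, with actives followed up in concentration-response; specific radioligand displacement from hybrid neuroglioma/blastoma cell membrane preparations measured by filter scintillation counting after 1 h, normalized to DMSO.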
# [5] = biological target: rat Neurokinin-1 Receptor (NK1), Tacr1 (gene 24807) (UniProt P14600); test: NVS_GPCR_rNK1: NovaScreen (NVS) G Protein-Coupled Receptor Assay for rat Neurokinin-1 Receptor (NK1) (AID 2283309)
# Method: (§1) NVS_GPCR_rNK1 is a biochemical, single-readout assay that uses extracted gene-proteins from Rat submaxillary gland membranes in a tissue-based cell-free assay. Measurements were taken 1 hour after chemical dosing in a 48-well plate.NVS_GPCR_rNK1 is one of one assay component(s) measured or calculated from the NVS_GPCR_rNK1 assay. It is designed to make measurements of radioligand binding, a form of binding reporter, as detected with scintillation counting signals by Filter-based radiodetection technology.Data from the assay component NVS_GPCR_rNK1 was analyzed into 1 assay endpoint. This assay endpoint, NVS_GPCR_rNK1, was analyzed in the positive analysis fitting direction relative to DMSO as the negative control and baseline of activity. Using a type of binding reporter, loss-of-signal activity can be used to understand changes in the binding as they relate to the gene Tacr1. Furthermore, this assay endpoint can be referred to as a primary readout, because the performed assay has only produced 1 assay endpoint. To generalize the intended target to other relatable targets, this assay endpoint is annotated to the gpcr intended target family, where the subfamily is rhodopsin-like receptor.
# Binding assays used specific radioligands (tritiated, iodinated) with non-radioactive competitive displacement ligands in agonist or antagonist protocols (as indicated) and various reference compounds and inhibitors to titrate specific binding to receptors and transporters. Most enzyme assays (CYPs, kinases, phosphatases, proteases, HDACs) used recombinant protein and specific substrates (fluorescence mostly, some colorimetric and radioactive) and inhibitors, followed by a biochemical separation of substrate and product. All assays for the biochemical HTS were initially run in duplicate at a single concentration (10 uM for CYP450 assays and 25 uM for all others). […] Each assay was run with positive and negative controls, and concurrent controls on every plate. The follow-up (secondary) screen tested active chemical-pairs in concentration series, as well as a few additional assays not tested in the primary screen, some selected negative inactives, and several cases re-run in the concentration series for confirmatory purposes.
# [6] = biological target: rat Opioid Receptor, Non-selective Sodium (Na+) Binding, Oprm1 (gene 25601) (UniProt P33535); test: NVS_GPCR_rOpiate_NonSelectiveNa: NovaScreen (NVS) G Protein-Coupled Receptor Assay for rat Opioid Receptor, Non-selective Sodium (Na+) Binding (AID 2283311)
# Method: as §1, with “NVS_GPCR_rOpiate_NonSelectiveNa” for “NVS_GPCR_rNK1”, “forebrain” for “submaxillary gland”, “1.5 hours” for “1 hour”, “plate.NVS_GPCR_rOpiate_NonSelectiveNa” for “plate.NVS_GPCR_rNK1”, “NVS_GPCR_rOpiate_NonSelectiveNa,” for “NVS_GPCR_rNK1,”, “Oprm1.” for “Tacr1.”
# Binding assays used specific radioligands (tritiated, iodinated) with non-radioactive competitive displacement ligands in agonist or antagonist protocols (as indicated) and various reference compounds and inhibitors to titrate specific binding to receptors and transporters. Most enzyme assays (CYPs, kinases, phosphatases, proteases, HDACs) used recombinant protein and specific substrates (fluorescence mostly, some colorimetric and radioactive) and inhibitors, followed by a biochemical separation of substrate and product. All assays for the biochemical HTS were initially run in duplicate at a single concentration (10 uM for CYP450 assays and 25 uM for all others). Assay-chemical combinations meeting a pre-defined threshold (e.g., 30% inhibition and other criteria defined below) were then run in singleton concentration-response format with maximum concentration of 20 uM for CYPs and 50 uM for all others. Each assay was run with positive and negative controls, and concurrent controls on every plate. The follow-up (secondary) screen tested active chemical-pairs in concentration series, as well as a few additional assays not tested in the primary screen, some selected negative inactives, and several cases re-run in the concentration series for confirmatory purposes.
# [7] = biological target: rat Histamine Receptor (H3), Hrh3 (gene 85268) (UniProt Q9QYN8); test: NVS_GPCR_rH3: NovaScreen (NVS) G Protein-Coupled Receptor Assay for rat Histamine Receptor (H3) (AID 2283303)
# How it was run: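 Filter-binding radioligand competition on rat forebrain membranes, 1 h incubation; compounds screened at 25 µM in duplicate and followed in concentration series to 50 µM, loss of bound signal vs DMSO.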
# [8] = biological target: Metabotropic glutamate receptor 1 (Rattus norvegicus) (UniProt P23385); test: NVS_GPCR_rmMGluR1: NovaScreen (NVS) G Protein-Coupled Receptor Assay for rat Glutamate Metabotropic Receptor 1 (MGluR1) (AID 2283305)
# How it was run: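 Binding to native receptor from rat cerebellum extract, measured as displacement of a radioligand (scintillation counting, filter separation) after 1 hour. Compounds tested at 25 uM in duplicate, then titrated to a 50 uM maximum.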
# [9] = biological target: rat Somatostatin Receptor (SST), Sstr1 (gene 25033) (UniProt P28646); test: NVS_GPCR_rSST: NovaScreen (NVS) G Protein-Coupled Receptor Assay for rat Somatostatin Receptor (SST) (AID 2283314)
# Method: as §1, with “NVS_GPCR_rSST” for “NVS_GPCR_rNK1”, “forebrain” for “submaxillary gland”, “96-well plate.NVS_GPCR_rSST” for “48-well plate.NVS_GPCR_rNK1”, “NVS_GPCR_rSST,” for “NVS_GPCR_rNK1,”, “Sstr1.” for “Tacr1.”
# Binding assays used specific radioligands (tritiated, iodinated) with non-radioactive competitive displacement ligands in agonist or antagonist protocols (as indicated) and various reference compounds and inhibitors to titrate specific binding to receptors and transporters. Most enzyme assays (CYPs, kinases, phosphatases, proteases, HDACs) used recombinant protein and specific substrates (fluorescence mostly, some colorimetric and radioactive) and inhibitors, followed by a biochemical separation of substrate and product. All assays for the biochemical HTS were initially run in duplicate at a single concentration (10 uM for CYP450 assays and 25 uM for all others). […]
# Sequence of rat Opioid Receptor, Non-selective Sodium (Na+) Binding, Oprm1 (gene 25601) (P33535 whole entry, looked up): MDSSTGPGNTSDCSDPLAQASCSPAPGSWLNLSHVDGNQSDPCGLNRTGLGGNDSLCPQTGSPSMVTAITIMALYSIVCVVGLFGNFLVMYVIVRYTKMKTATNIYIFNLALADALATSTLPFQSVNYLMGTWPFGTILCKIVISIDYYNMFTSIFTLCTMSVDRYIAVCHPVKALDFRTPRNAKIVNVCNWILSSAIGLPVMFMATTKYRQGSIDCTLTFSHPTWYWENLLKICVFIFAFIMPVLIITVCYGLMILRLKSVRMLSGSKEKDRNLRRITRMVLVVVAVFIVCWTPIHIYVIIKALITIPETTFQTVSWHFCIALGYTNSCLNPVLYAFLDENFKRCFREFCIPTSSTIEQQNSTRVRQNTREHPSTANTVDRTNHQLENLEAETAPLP
# Sequence of human Neonicotinoid receptor (NNR), CHRNA2 (gene 1135) (Q15822 whole entry, looked up): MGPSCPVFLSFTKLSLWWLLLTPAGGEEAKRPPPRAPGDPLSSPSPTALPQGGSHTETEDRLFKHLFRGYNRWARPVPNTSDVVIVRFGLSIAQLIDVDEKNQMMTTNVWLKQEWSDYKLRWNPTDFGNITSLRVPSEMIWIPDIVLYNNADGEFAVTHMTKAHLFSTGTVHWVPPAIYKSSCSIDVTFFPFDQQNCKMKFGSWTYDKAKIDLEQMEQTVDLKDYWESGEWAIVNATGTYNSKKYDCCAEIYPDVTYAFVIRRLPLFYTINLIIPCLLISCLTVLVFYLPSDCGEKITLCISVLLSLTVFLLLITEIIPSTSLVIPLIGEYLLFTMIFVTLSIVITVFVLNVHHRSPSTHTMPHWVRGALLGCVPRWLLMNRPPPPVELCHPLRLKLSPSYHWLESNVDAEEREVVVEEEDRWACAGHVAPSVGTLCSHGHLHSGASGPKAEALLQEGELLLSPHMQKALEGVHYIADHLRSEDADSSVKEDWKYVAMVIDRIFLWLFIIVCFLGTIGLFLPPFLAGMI
# Sequence of Adra2b (gene 24174) (P19328 whole entry, looked up): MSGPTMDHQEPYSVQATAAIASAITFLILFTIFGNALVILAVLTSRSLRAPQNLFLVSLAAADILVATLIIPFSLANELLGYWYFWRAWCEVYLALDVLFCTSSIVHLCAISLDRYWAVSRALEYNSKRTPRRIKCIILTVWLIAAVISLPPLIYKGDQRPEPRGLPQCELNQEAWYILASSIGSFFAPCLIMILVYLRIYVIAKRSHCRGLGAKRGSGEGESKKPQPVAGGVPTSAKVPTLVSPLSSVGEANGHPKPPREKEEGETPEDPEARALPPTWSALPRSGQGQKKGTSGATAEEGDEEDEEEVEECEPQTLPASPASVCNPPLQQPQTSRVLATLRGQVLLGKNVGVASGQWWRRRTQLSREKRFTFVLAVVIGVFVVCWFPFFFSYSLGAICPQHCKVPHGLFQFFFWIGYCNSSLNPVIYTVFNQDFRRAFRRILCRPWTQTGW
# Sequence of rat Neurotensin Receptor (NTS), Ntsr1 (gene 366274) (P20789 whole entry, looked up): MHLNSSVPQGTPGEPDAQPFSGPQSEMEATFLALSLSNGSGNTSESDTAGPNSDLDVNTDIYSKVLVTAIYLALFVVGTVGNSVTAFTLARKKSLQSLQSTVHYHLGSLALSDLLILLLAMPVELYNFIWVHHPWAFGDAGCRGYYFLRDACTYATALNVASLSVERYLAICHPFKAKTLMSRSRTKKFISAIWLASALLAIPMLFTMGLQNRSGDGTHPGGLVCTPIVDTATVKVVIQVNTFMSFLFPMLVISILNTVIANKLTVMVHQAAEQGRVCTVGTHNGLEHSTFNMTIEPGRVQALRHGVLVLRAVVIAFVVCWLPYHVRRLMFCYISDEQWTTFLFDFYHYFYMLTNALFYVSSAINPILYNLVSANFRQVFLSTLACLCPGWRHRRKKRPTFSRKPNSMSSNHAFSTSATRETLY
# Sequence of rat Neurokinin-1 Receptor (NK1), Tacr1 (gene 24807) (P14600 whole entry, looked up): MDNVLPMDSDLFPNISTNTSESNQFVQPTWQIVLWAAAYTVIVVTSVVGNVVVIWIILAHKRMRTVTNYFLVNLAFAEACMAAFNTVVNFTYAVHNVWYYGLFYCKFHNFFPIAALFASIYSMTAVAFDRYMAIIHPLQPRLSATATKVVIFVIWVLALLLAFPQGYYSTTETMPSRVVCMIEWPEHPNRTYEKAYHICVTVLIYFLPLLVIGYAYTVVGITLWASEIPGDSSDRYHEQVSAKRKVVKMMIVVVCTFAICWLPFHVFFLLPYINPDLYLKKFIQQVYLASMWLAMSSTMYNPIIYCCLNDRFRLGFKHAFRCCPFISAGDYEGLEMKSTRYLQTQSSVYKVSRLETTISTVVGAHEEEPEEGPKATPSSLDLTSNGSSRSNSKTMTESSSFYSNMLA
# Sequence of rat Neurokinin-3 Receptor (NK3), Tacr3 (gene 24808) (P16177 whole entry, looked up): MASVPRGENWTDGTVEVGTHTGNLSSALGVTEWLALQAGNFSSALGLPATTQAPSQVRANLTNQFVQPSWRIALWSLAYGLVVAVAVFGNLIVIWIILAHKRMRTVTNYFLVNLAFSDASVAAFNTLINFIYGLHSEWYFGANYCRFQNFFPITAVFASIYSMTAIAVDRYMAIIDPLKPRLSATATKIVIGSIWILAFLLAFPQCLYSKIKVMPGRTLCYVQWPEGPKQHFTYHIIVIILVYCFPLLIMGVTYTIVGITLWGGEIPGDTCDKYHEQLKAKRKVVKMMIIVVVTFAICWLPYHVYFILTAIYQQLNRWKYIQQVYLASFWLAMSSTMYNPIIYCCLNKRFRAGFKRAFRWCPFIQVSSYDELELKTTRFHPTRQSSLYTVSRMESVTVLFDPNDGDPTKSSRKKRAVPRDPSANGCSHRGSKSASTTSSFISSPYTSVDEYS
# Sequence of Metabotropic glutamate receptor 1 (Rattus norvegicus) (P23385 whole entry, looked up): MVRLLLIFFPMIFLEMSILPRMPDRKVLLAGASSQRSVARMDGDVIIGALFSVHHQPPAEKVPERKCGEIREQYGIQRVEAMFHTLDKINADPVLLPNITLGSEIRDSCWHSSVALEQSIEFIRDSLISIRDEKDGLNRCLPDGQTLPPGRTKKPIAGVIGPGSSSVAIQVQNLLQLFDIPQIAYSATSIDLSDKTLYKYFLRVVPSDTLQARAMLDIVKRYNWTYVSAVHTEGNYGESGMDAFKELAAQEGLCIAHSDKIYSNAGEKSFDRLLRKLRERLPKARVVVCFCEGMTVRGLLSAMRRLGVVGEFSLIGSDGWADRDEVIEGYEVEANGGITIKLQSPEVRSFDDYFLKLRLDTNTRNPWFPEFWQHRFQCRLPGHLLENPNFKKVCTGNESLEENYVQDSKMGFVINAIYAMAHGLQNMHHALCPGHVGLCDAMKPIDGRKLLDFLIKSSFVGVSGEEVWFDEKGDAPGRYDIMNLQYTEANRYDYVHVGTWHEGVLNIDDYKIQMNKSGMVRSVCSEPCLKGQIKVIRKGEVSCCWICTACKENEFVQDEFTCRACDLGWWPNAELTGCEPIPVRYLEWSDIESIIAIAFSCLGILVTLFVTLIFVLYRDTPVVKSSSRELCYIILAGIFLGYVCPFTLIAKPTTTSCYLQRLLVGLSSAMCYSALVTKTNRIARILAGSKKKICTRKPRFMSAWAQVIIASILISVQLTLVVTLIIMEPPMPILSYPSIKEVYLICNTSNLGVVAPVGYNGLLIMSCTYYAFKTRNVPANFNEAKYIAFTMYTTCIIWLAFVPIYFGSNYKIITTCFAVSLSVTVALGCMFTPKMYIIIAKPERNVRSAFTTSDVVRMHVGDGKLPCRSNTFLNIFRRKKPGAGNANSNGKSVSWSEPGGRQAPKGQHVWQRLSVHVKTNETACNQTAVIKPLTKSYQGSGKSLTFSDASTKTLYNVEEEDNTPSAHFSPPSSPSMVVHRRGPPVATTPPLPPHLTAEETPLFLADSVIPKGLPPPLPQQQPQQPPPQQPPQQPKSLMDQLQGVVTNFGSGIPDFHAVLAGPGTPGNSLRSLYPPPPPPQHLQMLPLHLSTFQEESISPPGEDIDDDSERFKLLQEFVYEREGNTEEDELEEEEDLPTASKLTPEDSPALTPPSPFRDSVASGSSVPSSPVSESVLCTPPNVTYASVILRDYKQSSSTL
# Sequence of rat Somatostatin Receptor (SST), Sstr1 (gene 25033) (P28646 whole entry, looked up): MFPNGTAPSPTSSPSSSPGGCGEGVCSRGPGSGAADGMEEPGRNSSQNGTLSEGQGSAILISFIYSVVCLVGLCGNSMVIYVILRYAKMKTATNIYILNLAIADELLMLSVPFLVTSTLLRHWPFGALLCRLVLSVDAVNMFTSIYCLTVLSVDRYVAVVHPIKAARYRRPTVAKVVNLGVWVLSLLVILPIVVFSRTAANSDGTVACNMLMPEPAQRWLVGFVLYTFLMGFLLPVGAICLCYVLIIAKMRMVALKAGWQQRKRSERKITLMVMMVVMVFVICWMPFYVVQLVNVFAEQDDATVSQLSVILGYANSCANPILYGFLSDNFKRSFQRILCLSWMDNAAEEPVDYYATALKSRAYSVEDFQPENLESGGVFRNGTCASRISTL
# Sequence of rat Histamine Receptor (H3), Hrh3 (gene 85268) (Q9QYN8 whole entry, looked up): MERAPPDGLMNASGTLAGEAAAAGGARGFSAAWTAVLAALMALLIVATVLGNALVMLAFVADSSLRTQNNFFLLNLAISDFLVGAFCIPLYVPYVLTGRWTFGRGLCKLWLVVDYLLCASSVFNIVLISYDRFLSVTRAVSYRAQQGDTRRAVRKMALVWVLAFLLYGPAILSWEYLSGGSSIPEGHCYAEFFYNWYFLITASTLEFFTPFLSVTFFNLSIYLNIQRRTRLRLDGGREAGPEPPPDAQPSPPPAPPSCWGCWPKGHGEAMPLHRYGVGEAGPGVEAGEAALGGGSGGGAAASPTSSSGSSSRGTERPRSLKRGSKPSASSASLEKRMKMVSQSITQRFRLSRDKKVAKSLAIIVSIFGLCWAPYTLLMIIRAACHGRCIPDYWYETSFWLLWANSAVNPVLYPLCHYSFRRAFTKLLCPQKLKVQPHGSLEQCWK
structure (smiles),measurement,setting,value
S=C1NCCN1,outcome,[1],inactive
same,outcome,[2],inactive
COP(=O)(NC(C)=O)SC (centres undefined),outcome,[3],inactive
CCCCSP(=O)(SCCCC)SCCCC,outcome,[1],inactive
CCOP(=O)(NC(C)C)Oc1ccc(SC)c(C)c1 (centres undefined),outcome,[4],inactive
CCC(=O)Nc1ccc(Cl)c(Cl)c1,outcome,Adra2b (gene 24174),inactive
CSC1=N[C@@](C)(c2ccccc2)C(=O)N1Nc1ccccc1,outcome,[5],inactive
C[N+]1(C)CCCCC1,AC50,[2],11.2 µM (active)
C=C(C)[C@H]1Cc2c(ccc3c2O[C@@H]2COc4cc(OC)c(OC)cc4[C@@H]2C3=O)O1,outcome,[1],inactive
CCc1cccc(C)c1N(C(=O)CCl)C(C)COC (centres undefined),AC50,[6],12.4 µM (active)
COP(=O)(OC)OC(Br)C(Cl)(Cl)Br (centres undefined),AC50,[7],5.79 µM (active)
CCCOCC(=Nc1ccc(Cl)cc1C(F)(F)F)n1ccnc1,outcome,[5],inactive
same,outcome,[4],inactive
C[Si](Cn1cncn1)(c1ccc(F)cc1)c1ccc(F)cc1,AC50,Adra2b (gene 24174),25 µM (active)
same,outcome,[5],inactive
same,outcome,[4],inactive
CC(=NC#N)N(C)Cc1ccc(Cl)nc1,AC50,[2],4.61 µM (active)
FC(F)C(F)(F)OCC(Cn1cncn1)c1ccc(Cl)cc1Cl (centres undefined),outcome,[5],inactive
CN(C)C(=O)Nc1cccc(C(F)(F)F)c1,outcome,[4],inactive
CCOP(=S)(OCC)Oc1ccc([N+](=O)[O-])cc1,outcome,[6],inactive
COc1ccc(C(=CC(=O)N2CCOCC2)c2ccc(Cl)cc2)cc1OC,AC50,Adra2b (gene 24174),11.7 µM (active)
same,outcome,[5],inactive
same,outcome,[6],inactive
CCOP(=O)(OCC)Oc1cc(C)nc(C(C)C)n1,outcome,[1],inactive
same,outcome,[5],inactive
CC[C@H](C)[C@H]1O[C@]2(C=C[C@@H]1C)C[C@@H]1C[C@@H](C/C=C(\C)[C@@H](O[C@H]3C[C@H](OC)[C@@H](O[C@H]4C[C@H](OC)[C@@H](NC)[C@H](C)O4)[C@H](C)O3)[C@@H](C)/C=C/C=C3\CO[C@@H]4[C@H](O)C(C)=C[C@@H](C(=O)O1)[C@]34O)O2,AC50,[8],12.7 µM (active)
same,AC50,Adra2b (gene 24174),34.8 µM (active)
same,AC50,[5],30.6 µM (active)
same,AC50,[9],2.49 µM (active)
